Source: PubChem (several laboratories)
M1 ag: activates the M1 muscarinic receptor | CHO-M1 cells, Fluo-4 calcium fluorescence, agonist mode; hits give high values | B-score at 10 µM | hit rate 3% among 64,000 | AID 626;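 active = fluorescence rise, raw or as B-score row- and column-corrected plate score, outside the 99.7% band of its plate's samples, either direction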
mHtt clearance: compounds clearing mutant huntingtin protein. HeLa Exon1htt(103Q)mCFP, aggregate imaging; zero = plate's median compound well. inhibition, % at 1.5 µM. hit rate 0.42% among 47,000;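 active = inhibition of aggregate fluorescence above about 70%, also judged a hit by eye on the cell image, limit read from the data, passing the limit was not always enough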;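 note: cells exposed to compound for three days before fixation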
D1 mod: D1 dopamine receptor (human) allosteric modulation; P21728; HEK293 D1, CRE-luciferase, dopamine EC30 potentiation; actives deviate in either direction; B-score at 10 µM; hit rate 5.9% among 58,000; AID 641;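 active = luminescence count or its row- and column-corrected plate score outside the 99.7% band of the plate's sample wells, on either side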
M1 antag: antagonists of rat M1 muscarinic receptor; hit rate 3.4% among 64,000; B-score at 10 µM; P08482; CHO-M1 cells, Fluo-4 calcium, ACh EC80 antagonist mode; hits give low values;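 active = calcium fluorescence response, raw or row-and-column corrected B-score, differing from the plate sample mean either way at a set confidence level, mostly lower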
Target sequence (P08482 whole entry, looked up): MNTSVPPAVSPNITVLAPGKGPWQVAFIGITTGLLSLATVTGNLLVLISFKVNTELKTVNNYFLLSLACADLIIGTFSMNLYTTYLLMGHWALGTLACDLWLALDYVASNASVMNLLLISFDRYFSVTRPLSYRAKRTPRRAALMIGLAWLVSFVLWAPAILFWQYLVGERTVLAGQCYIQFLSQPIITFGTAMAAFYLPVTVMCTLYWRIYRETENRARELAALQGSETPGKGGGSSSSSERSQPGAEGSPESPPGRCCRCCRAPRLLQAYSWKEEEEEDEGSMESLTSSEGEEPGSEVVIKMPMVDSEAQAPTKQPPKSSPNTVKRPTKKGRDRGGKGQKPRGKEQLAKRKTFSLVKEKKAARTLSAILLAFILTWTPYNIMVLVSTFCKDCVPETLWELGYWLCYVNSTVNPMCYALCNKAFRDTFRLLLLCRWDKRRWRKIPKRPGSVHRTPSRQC
WNV NS2B-NS3 inh: WNV NS2B-NS3 proteinase inhibition. z-score (test concentration not listed). WNV NS2B-NS3 protease, fluorogenic substrate Ex360/Em465; hits give low values. P06935. hit rate 0.18% among 65,000; in the data active = z-score below about -3
D1 PAM confirm: confirmation of human D1 dopamine receptor allosteric modulators. AID 642. HEK293 D1 CRE-luciferase, dopamine EC30 potentiation; hits give high values. luminescence at 10 µM. shares compounds with D1 mod. hit rate 88% among 2,200;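 active = luminescence in either of two replicates above the same-plate mean plus 3 SD of the low-dose dopamine control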
D1 no dopamine: secondary test of D1 modulators: activity without dopamine | luminescence at 10 µM | shares compounds with D1 mod | HEK293 D1 CRE-luciferase, luminescence, no dopamine; hits give high values | hit rate 0.8% among 1,900 | AID 646; in the data active = luminescence above about 3900
Isoprot counter: isoproterenol response counter-screen activity for D1 modulators; shares compounds with D1 mod; HEK293 D1 CRE-luciferase, isoproterenol EC30 counter-screen; calls only at 10 µM; hit rate 63% among 2,200;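 active = luminescence in either replicate above plate mean of wells with a partly effective reference agonist dose plus 3 SD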;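 note: isoproterenol raises cAMP through native beta-adrenoceptor Gs so signal bypasses D1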
Of the large screens only hits and unclear results are named; the others gave an inactive call (follow-up assays come after a bar, where shown). The list is not random: actives were taken first. Their share in the collection is about 8.9%.

CCCCCCn1c(C(C)NC(=O)c2ccco2)nc2ccccc21 (stereo not given)	none
CC(C)OC(=O)[C@H]1[C@H](c2ccc(Cl)cc2)[C@@](C#N)(C(N)=O)[C@@H]2C=CC(C(N)=O)=CN21	none (no result: D1 mod)
O=C(NCc1cccnc1)c1cccc2c1C(=O)N(C1CCCCC1)C2	D1 mod 21 (no result: M1 ag, mHtt clearance, M1 antag) | D1 PAM confirm 25588 | D1 no dopamine inactive | Isoprot counter active
CCCCCn1c(SCCc2ccccc2)nc2c1c(=O)[nH]c(=O)n2C	D1 mod 5.52 (no result: mHtt clearance) | D1 PAM confirm 12580 | D1 no dopamine inactive | Isoprot counter active
O=C(c1ccco1)N1CCN(C(c2cccs2)c2nnnn2C2CCCCC2)CC1 (stereo not given)	none
O=C(NCCCN1CCOCC1)NC12CC3CC(CC(C3)C1)C2	none (no result: mHtt clearance)
Cc1c(C)n(CC(O)CN2C(=O)c3ccccc3S2(=O)=O)c2ccccc12 (stereo not given)	none (no result: M1 ag, D1 mod, M1 antag, WNV NS2B-NS3 inh)
COc1ccc(Nc2nc3ccccc3nc2C)cc1	D1 mod 3.12 (no result: mHtt clearance) | D1 PAM confirm 8152 | Isoprot counter inactive
CC(C)Oc1ccccc1C1CC(=O)Nc2cc3c(cc21)OCCO3 (stereo not given)	D1 mod 2.3 | D1 PAM confirm 10132 | D1 no dopamine inactive | Isoprot counter inactive
CCCNC(=O)C1CCN(S(=O)(=O)c2ccc(Br)cc2)CC1	none
CCOC(=O)c1sc(N)nc1-c1ccccc1	D1 mod 12 (no result: mHtt clearance) | D1 PAM confirm 13660 | D1 no dopamine inactive | Isoprot counter active
O=C(CN(CC1CCCO1)C(=O)CCC(=O)Nc1nccs1)NCc1ccccc1 (stereo not given)	none (no result: M1 ag, D1 mod, M1 antag, WNV NS2B-NS3 inh)
Cc1ccc2oc(=O)cc(CN3CCOCC3)c2c1	none
O=c1n(Cc2ccccc2)c2cc(Cl)cnc2n1Cc1ccccc1	D1 mod 8.1 | D1 PAM confirm 9248 | D1 no dopamine inactive | Isoprot counter inactive
COc1ccc(C2(O)CCN(C(=O)Cc3cccnc3)CC2)cc1	none (no result: mHtt clearance)
COc1ccc(N2CCN(Cc3nc4c(c(=O)n(C)c(=O)n4C)n3CCc3ccccc3)CC2)cc1	D1 mod 3.5 (no result: mHtt clearance) | D1 PAM confirm inactive | D1 no dopamine inactive | Isoprot counter active
Cc1ccc2c(c1)-c1cc(C)nn1C(c1ccc3c(c1)OCO3)N2 (stereo not given)	D1 mod 5.33 | D1 PAM confirm 12540 | D1 no dopamine inactive | Isoprot counter active
CC1(C)CC(=O)c2c(nc3ccccc3c2N)C1	none
CC1=CC(=O)N(c2cccc(C(F)(F)F)c2)C1c1ccc(Cl)cc1 (stereo not given)	none (no result: M1 ag, D1 mod, M1 antag, WNV NS2B-NS3 inh)
CCOC(=O)c1oc2ccc(Br)cc2c1CSc1nnc(C)s1	none
COc1cccc(C(=O)N(CN2CCCC2=O)c2cccc(Cl)c2)c1	none (no result: mHtt clearance, D1 mod)
Cc1ccc2c(c1)-c1cc(C)nn1C(c1sccc1C)N2 (stereo not given)	none (no result: mHtt clearance)
COc1ccc(-c2nn(-c3ccccc3)cc2CO)cc1OC	D1 mod 6.7 (no result: M1 ag, mHtt clearance, M1 antag) | D1 PAM confirm 13160 | D1 no dopamine inactive | Isoprot counter active
CCOc1ncccc1C(=O)Nc1ccc(Cl)cc1	D1 mod 2.48 (no result: mHtt clearance) | D1 PAM confirm 12668 | D1 no dopamine inactive | Isoprot counter active
CC1CCCCC1NC(=O)c1ccc2c(c1)[nH]c(=O)n2C1CCCC1 (stereo not given)	none (no result: mHtt clearance)
CC1(C)Cc2c(sc(NC(=O)c3ccco3)c2C#N)CO1	none (no result: mHtt clearance)
CCCSc1nc2c(cnn2-c2ccc(C)cc2)c(=O)[nH]1	D1 mod 10 | D1 PAM confirm 20136 | D1 no dopamine inactive | Isoprot counter active
CN(C)c1ncnc2c1ncn2C1OC(CO)C(O)C1O (stereo not given)	none (no result: M1 ag, D1 mod, M1 antag, WNV NS2B-NS3 inh)
O=C(CSc1nnc(-c2cccnc2)o1)OC1CCCCC1	none
COc1ccc(S(=O)(=O)N(C)c2ccc(C(=O)N3CCOCC3)cc2)cc1OC	D1 mod 14.7 (no result: M1 ag, M1 antag) | D1 PAM confirm 16652 | D1 no dopamine inactive | Isoprot counter inactive
CC1CCc2sc3ncnc(N4CCOCC4)c3c2C1 (stereo not given)	D1 mod 19.1 | D1 PAM confirm 14216 | D1 no dopamine inactive | Isoprot counter active
CCOc1ccccc1NC(=O)CSc1nnc(CNC(=O)c2ccco2)o1	none (no result: mHtt clearance)
COc1cccc(-c2nn(-c3ccccc3)cc2CO)c1	D1 mod 3.6 | D1 PAM confirm 10836 | D1 no dopamine inactive | Isoprot counter active
Cc1nn(-c2ccccc2)c2c1C1(C(=O)N(C(C)C)c3ccccc31)C(C#N)=C(N)O2 (stereo not given)	none
Cc1c(C(=O)NC2CCCc3ccccc32)oc2ccc(S(=O)(=O)N3CCOCC3)cc12 (stereo not given)	D1 mod 5.98 | D1 PAM confirm 7816 | D1 no dopamine inactive | Isoprot counter active
CCOc1ccc(-c2[nH]ncc2Oc2ccccc2OC)c(O)c1	none
Cc1cc2n(n1)C(c1sccc1C)Nc1ccccc1-2 (stereo not given)	D1 mod 8.38 (no result: mHtt clearance) | D1 PAM confirm 9040 | Isoprot counter active
O=C(c1cccc(-c2nnc(-c3ccccc3)o2)c1)N1CCCCC1	D1 mod 7.88 | D1 PAM confirm 12576 | D1 no dopamine inactive | Isoprot counter active
CCCOC(=O)c1ccc(OCC(O)CN2C(=O)NC(C)(C)C2=O)cc1 (stereo not given)	none (no result: M1 ag, mHtt clearance, D1 mod, M1 antag)
COc1ccc(CSc2nnnn2Cc2ccccc2)cc1OC	D1 mod 3.6 (no result: mHtt clearance) | D1 PAM confirm 15068 | D1 no dopamine inactive | Isoprot counter active
O=C(Nc1ccc(Oc2ccccc2)cc1)C1CCCN(c2ncccn2)C1 (stereo not given)	none (no result: mHtt clearance)
COc1ccc(N2CCN(C(=O)CCCC3=NS(=O)(=O)c4ccccc4N3)CC2)cc1	none (no result: mHtt clearance, D1 mod)
CCc1ccc2oc(=O)cc(CN3CCC(C)CC3)c2c1	D1 mod 5.87 (no result: mHtt clearance) | D1 PAM confirm 10276 | D1 no dopamine inactive | Isoprot counter active
OCCNc1nc(C2CC2)nc2c1nnn2Cc1ccccc1Cl	D1 mod 8.9 (no result: mHtt clearance) | D1 PAM confirm 14928 | D1 no dopamine inactive | Isoprot counter inactive
COc1ccc(-c2cc(C(=O)NCc3ccccc3)no2)cc1OC	D1 mod 4.62 (no result: mHtt clearance) | D1 PAM confirm 10196 | Isoprot counter active
CC(=O)c1cccc(NC(=O)N2CCC(c3nnc(SCC(N)=O)n3C)CC2)c1	D1 mod 3.28 (no result: mHtt clearance) | D1 PAM confirm inactive | Isoprot counter inactive
Cn1c(=O)c2c(-c3ccccc3)n(Cc3cccnc3)cc2n(C)c1=O	none
O=c1c2ccccc2c2ccccc2c(=O)n1Cc1cccnc1	D1 mod 2.8 (no result: mHtt clearance) | D1 PAM confirm inactive | D1 no dopamine inactive | Isoprot counter inactive
Cn1c(=O)[nH]c(=O)c2c1nc(Sc1ncccn1)n2CCCc1ccccc1	D1 mod 9.62 | D1 PAM confirm 18924 | D1 no dopamine inactive | Isoprot counter active
